This excerpt belongs to a sample that is enriched for hits.
IL1B secr inh: blocks inflammasome-driven IL-1 beta release; THP-1 LPS/ATP IL-1B secretion, AlphaLISA, 16 h; active compounds read low; activity change, % at 57.5 µM; hit rate 4.7% among 360,000; in the data active = activity change below about -50%; inconclusive = mostly about -30% to -49%
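Secreted IL-1B measured by AlphaLISA bead assay after 16 h compound exposure of THP-1 cells; compounds (final up to 57.5 uM) added 1 h before LPS (250 ng/mL) and ATP (1.25 mM) stimulation; lower signal means less secretion.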
TDP1 cell CPT: DT40-hTDP1 cell growth loss with CPT. hit rate 12% among 420,000. chicken DT40 Tdp1-/-;hTDP1 cells + 20 nM CPT, ATP luminescence, 48 h. AID 686979. Potency, µM (doses to about 46.2 µM), without a hit: at the highest dose activity change, negative = growth inhibition, usual class: inhibitors; note: potency is the fitted concentration of half-maximal effect; nearly all actives have a fitted effect of over 55% in size
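Chicken DT40 Tdp1-/- cells stably complemented with human TDP1 were seeded at 400 cells/well in medium containing 20 nM camptothecin, exposed to pin-transferred compounds, and grown at 37 °C for at least 48 hr. Viability was read as ATP luminescence.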
HT1080 IDH1KD tx: HT-1080 IDH1 knockdown cell toxicity (counter line); Potency, µM (doses to about 46.1 µM), for the others: top-dose activity, negative = toxicity, hits mostly cytotoxic; HT-1080 IDH1 knockdown viability, ATP luminescence, 48 h; hit rate 2% among 360,000;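 note: potency is the fitted concentration of half-maximal effect; 0% = DMSO wells and -100% = cell-free medium wells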
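Using the IDH1-knockdown HT-1080 line run in the same batch and compound series as the NT line, viability after 48 h at 37 °C was determined by CellTiter-Glo luminescence and expressed as % activity.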
HT1080-NT tox: kills 2HG-producing HT-1080-NT fibrosarcoma cells | hit rate 1.6% among 360,000 | HT-1080-NT fibrosarcoma viability, CellTiter-Glo ATP luminescence, 48 h | Potency, µM (series often up to 46.1 µM), for inactives: at the top dose activity, negative = less viability, hits mostly cytotoxic;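 note: NT is the 2HG producing partner of a matched IDH1 knockdown line; potency is the fitted concentration of half-maximal effect; 0% = DMSO-treated cells and -100% = media-only wells without cells; nearly all actives have a fitted effect of over 55% in size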
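Viability of the 2HG-overproducing fibrosarcoma line after 48 hours of compound exposure at 37 degrees C was determined by luminescence with CellTiter-Glo, and concentration-effect curves were then fitted and categorized.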
ALOX12 inh: ALOX12 (human) lipoxygenase inhibition; purified 12hLO, xylenol orange hydroperoxide absorbance; Potency, µM (top dose mostly 108 µM), for the others: at the highest dose activity change, negative = inhibition, hits mostly inhibitors; hit rate 1.1% among 580,000; P18054; note: potency is the fitted concentration of half-maximal effect
Target sequence (P18054 whole entry, looked up): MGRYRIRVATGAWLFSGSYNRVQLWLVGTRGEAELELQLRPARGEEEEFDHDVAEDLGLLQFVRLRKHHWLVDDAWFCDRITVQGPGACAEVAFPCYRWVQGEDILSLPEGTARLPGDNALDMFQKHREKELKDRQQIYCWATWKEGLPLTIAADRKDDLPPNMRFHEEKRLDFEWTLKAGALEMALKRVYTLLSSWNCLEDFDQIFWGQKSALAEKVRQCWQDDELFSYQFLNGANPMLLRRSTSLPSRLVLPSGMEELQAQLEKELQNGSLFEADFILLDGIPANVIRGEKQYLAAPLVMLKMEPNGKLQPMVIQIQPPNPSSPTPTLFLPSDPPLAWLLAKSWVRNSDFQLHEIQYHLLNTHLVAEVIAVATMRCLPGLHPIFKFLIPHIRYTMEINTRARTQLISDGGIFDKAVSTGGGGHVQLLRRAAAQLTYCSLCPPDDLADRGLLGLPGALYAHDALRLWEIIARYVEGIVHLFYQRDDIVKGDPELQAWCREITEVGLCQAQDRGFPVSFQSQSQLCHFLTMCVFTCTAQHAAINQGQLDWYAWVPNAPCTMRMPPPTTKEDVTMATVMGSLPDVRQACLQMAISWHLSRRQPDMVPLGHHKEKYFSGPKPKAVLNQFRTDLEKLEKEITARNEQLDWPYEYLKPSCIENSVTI
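Purified human 12hLO at 150 nM in 25 mM Hepes, 0.01% Triton X-100, pH 7.0, preincubated 15 min at room temperature with compound. Reaction started with 40 uM arachidonic acid, 30 min at room temperature. Hydroperoxide measured by Fe-xylenol orange, 573/405 nm absorbance ratio.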
DT40 TDP1 no CPT: qHTS for Inhibitors of human tyrosyl-DNA phosphodiesterase 1 (TDP1): qHTS in cells in absence of CPT; hit rate 15% among 420,000; DT40 Tdp1-/- hTDP1 cells, no CPT, ATP luminescence, 48 h; AID 686978, 2013; Potency, µM (highest dose often 46.2 µM), for the others: at the highest dose activity change, negative = growth inhibition, actives largely listed as inhibitors; note: potency is the fitted concentration of half-maximal effect; nearly all actives have a fitted effect of over 55% in size
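Growth of hTDP1-complemented DT40 Tdp1-knockout cells is measured by ATP luminescence after at least 48 hr compound exposure at 37 °C, with DMSO substituting for the 20 nM CPT used in the parallel screen.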
Starred values were filed as active, the others as inactive; ? = inconclusive; · = no result shown; [ ] = another dose, or the depositor's remark. Unless noted, calls come from the whole dose curve; as a rule, active = well fitted curve in the direction sought with a large enough effect; inconclusive = small, poorly fitted or top-dose-only effect, or another doubt; inactive = no such curve, though single readings can be large; an effect the other way counts as inactive or inconclusive. Unless noted, % is set by controls: 0 for no effect and ±100 for the full control effect.

SMILES | IL1B secr inh | TDP1 cell CPT | HT1080 IDH1KD tx | HT1080-NT tox | ALOX12 inh | DT40 TDP1 no CPT
COc1cccc(-c2nnc3n2N=C(c2cc(OC)ccc2OC)CS3)c1 | ? | ? | -10% | -2% | -14% | 15µM*
Cn1c(N)c(C(=O)COC(=O)c2cc(-c3ccco3)nc3ccccc23)c(=O)n(C)c1=O | -25 | 21µM* | -11% | -17% | ? | 16µM*
COc1cc(-c2nc(-c3ccccc3)c(-c3cccs3)[nH]2)cc(OC)c1O | ? | ? | -2% | -2% | ? | ?
CC(=O)c1c(C(C)=O)c(C)n(C(c2ccccc2)c2ccccc2)c1C | -5 | ? | -1% | -3% | 6% | 21µM*
Cc1csc(CNC(=O)c2ccc3cc[nH]c3c2)n1 | · | · | · | · | -37% | ·
CCCCC1=CC2=CC(=O)C(C)(OC(=O)CC)C(=O)C2=CN1c1ccc(OC)cc1 (configuration not stated) | 25 | 26µM* | -2% | -5% | 207% | ?
Cc1nc2ccc(C(=O)N3CC(=O)N(c4ccc(Cl)cc4)CC3C)cc2[nH]1 (configuration not stated) | · | · | · | · | 26% | ·
O=C(c1cc2nc(-c3ccc(F)cc3)cc(C(F)(F)F)n2n1)N1CCCCC1c1cccnc1 (configuration not stated) | -62* | 13µM* | 18µM* | ? | 8% | 9.2µM*
NC(=O)[C@H]1CC2(CC(c3cccc(NC(=O)COc4ccc(Cl)cc4)c3)=NO2)CN1C(=O)C(c1ccccc1)c1ccccc1 (some centres not stated) | ? | 6.5µM* | ? | ? | -15% | 13µM*
Cc1ccc2[nH]cc(CCNC(=O)c3cccc4ccccc34)c2c1 | · | · | · | · | -42% | ·
CC(C)[C@H]1CN=C2N(C[C@H](C)NC(=O)CCC3CCCCC3)[C@H](Cc3ccc(O)cc3)CN21 | 0 | 6.5µM* | ? | -22% | ? | 6.5µM*
CCc1ccc2c(c1)/C(=N/OC)C(=O)N2 | -8 | ? | 13% | 3% | -1% | 21µM*
CCc1ccccc1Nc1nn2c(=O)c3ccc(C(=O)NCCC4=CCCCC4)cc3nc2s1 | · | 16µM* | · | · | 0% | 15µM*
O=C(/C=C/c1ccc(-c2ccc(Cl)c(Cl)c2)o1)c1ccc(Br)cc1 | · | · | · | · | 13µM* | ·
COCCOc1ccc(C(F)(F)F)cc1NC(=O)COC(=O)c1cc([N+](=O)[O-])ccc1N1CCOCC1 | -16 | 15µM* | 1% | -4% | -6% | 23µM*
NC(=O)NCC(=O)N1CCC2(CCC(=O)N(Cc3ccccn3)C2)CC1 | · | · | · | · | 49% | ·
COc1ccc(-c2csc(Nc3ncccc3C)n2)cc1OC | ? | ? | -12% | -3% | ? | ?
CC(CCc1ccccc1)NC(=O)/C=C/c1ccc(Cl)cc1 (configuration not stated) | -79* | 6% | -2% | 4% | -29% | -20%
COc1ccc(N=Cc2c(OC)ccc3ccccc23)cc1 | 7 | 3% | ? | ? | 23% | -30%
COc1ccc(Br)c(Cn2c(C)c(C(=O)N(C)Cc3ccc(F)cc3)sc2=O)c1 | -23 | ? | ? | 1% | -1% | ?
COc1cc(N=Nc2c(O)c3ccccc3[nH]c2=O)c(OC)cc1N=Nc1ccccc1 | 24 | ? | 7% | 2% | · | 13µM*
CCC(=O)N1CCN(c2ccc(NC(=O)c3cc4ccccc4o3)cc2Cl)CC1 | -115* | 9.2µM* | 16µM* | ? | 0% | 13µM*
Cc1cccc(NC(=O)CN(CC2CCCO2)C(=O)c2oc3ccccc3c2C)c1C (configuration not stated) | 12 | 29µM* | -7% | 1% | -23% | ?
Cc1ccc(C2=NN(S(C)(=O)=O)C(c3ccc4c(c3)OCO4)C2)cc1 (configuration not stated) | 10 | 21µM* | 2% | 2% | -19% | 13µM*
CN(C)CCOC1(Cc2ccc(F)cc2)CCC(C(C)(C)C)CC1 (configuration not stated) | -104* | ? | -11% | -20% | -10% | 18µM*
SMILES | IL1B secr inh | TDP1 cell CPT | HT1080 IDH1KD tx | HT1080-NT tox | ALOX12 inh | DT40 TDP1 no CPT
CC(C)NC(=O)NC(=O)CN(C)C1CCCCC1 | · | · | · | · | 6% | ·
COc1cc(-c2nnc3n2N=C(c2ccccc2)CS3)cc(OC)c1OC | 17 | 1.5µM* | 1.2µM* | 2.1µM* | ? | 1.5µM*
O=C(O)c1ccc2[nH]ccc2c1 | · | · | · | · | 9% | ·
Cc1ccc(C2(c3ccccc3)NC(=O)N(CC(=O)N3CC(=O)Nc4ccccc43)C2=O)cc1C (configuration not stated) | 0 | ? | -22% | 0%[9.24 µM] | -10% | 23µM*
Cc1ccccc1-c1cc(C(=O)N/N=C/c2cccnc2)c2ccccc2n1 | 25 | ? | -29% | -23% | 0% | ?
Cc1ccccc1NC(=S)N1CCCN(Cc2ccc(F)cc2)C1 | ? | -2% | -3% | 0% | ? | -9%
CCOC(=O)c1cccc(NC(=O)c2cccs2)c1 | -21 | 23µM* | 4% | 3% | 13% | 15µM*
COCCCNc1nc2c(c(=O)n(C)c(=O)n2C)n1Cc1ccc(Cl)c(Cl)c1 | · | · | · | · | -10% | ·
Cc1ccnc(SCC(=O)Nc2sc3c(c2C#N)CCCC3)n1 | ? | 3.3µM* | -19% | -13% | 0% | 2.9µM*
COc1ccc2c(c1)c(=O)c(C(=O)c1ccc(F)cc1)cn2CC(=O)Nc1ccc2c(c1)OCO2 | · | -28% | · | · | -19% | ?
CC(C)C(=O)NC(C)C(=O)N1CCN(c2ccccn2)CC1 (configuration not stated) | · | · | · | · | 32% | ·
CN1CCN(c2ccc(C(CC(N)=O)NC(=O)c3ccccc3)cc2[N+](=O)[O-])CC1 (configuration not stated) | 15 | 4% | 6% | 6% | -13% | -22%
O=C(COC(=O)c1cc(-c2ccco2)nc2ccccc12)NCc1ccccc1 | 10 | -26% | -13% | -14% | 10µM* | -24%
Cc1ccc(NC(=O)N2CCC(CCNC(=O)CCCc3ccccc3)CC2)cc1 | · | · | · | · | -7% | ·
COc1cc(-c2nc3cc(NC(C)=O)ccc3o2)cc(OC)c1OC | · | · | · | · | -1% | ·
Cc1ccc(C(OCC(O)CNC(C)c2ccccc2)c2ccccc2)cc1 (configuration not stated) | -107* | 7.3µM* | 18µM* | 15µM* | ? | 12µM*
